Results on 97 compounds are retold here after PubChem BioAssay AID686979 (National Center for Advancing Translational Sciences (NCATS), 2013).

The campaign covered roughly 420,000 compounds. About 50,000 (12%) were called active. A call without a number means that no potency is given here. About 26% were inconclusive and are not listed. Only a selection was taken, and actives are over-represented in it overall. Values without a mark were called inactive. Calls follow the shape of the dose curve; as a rule, active = well fitted inhibition curve with a large enough effect; inconclusive = small, poorly fitted or top-dose-only effect; inactive = flat fitted curve, though single readings scatter.
Potency is read from the fitted curve at half-maximal effect.

A short description of the test: qHTS for Inhibitors of human tyrosyl-DNA phosphodiesterase 1 (TDP1): qHTS in cells in presence of CPT. Also: nearly all actives have a fitted effect of over 55% in size. The settings on record: chicken DT40 Tdp1-/-;hTDP1 cells + 20 nM CPT, ATP luminescence, 48 h; series mostly up to 46.2 µM. Summed up: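 Chicken DT40 Tdp1-/- cells complemented with human TDP1, 400 cells/well, exposed to compounds plus 20 nM camptothecin for at least 48 h at 37 C; viability read as ATP content by CellTiter-Glo luminescence.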
In general terms: Quantitative high-throughput screening tests each substance at several concentrations.
On to `O=C(NCC(=O)N1CCN(c2ncc(C(F)(F)F)cc2Cl)CC1)c1ccc(Br)o1`, for which the Potency is 16.4 µM (active). `COc1ccc(NC(=O)C(CC(C)C)NS(=O)(=O)c2ccc3c(c2)CCN3C(C)=O)cc1OC` (configuration not stated): the Potency entry is “inactive”. Regarding `Cc1c(Cc2ccccc2)c(=O)oc2cc(OCC(N)=O)ccc12`, the Potency result is “inactive”. Consider `CCCOc1ccc(C(=O)NCCc2ccccc2)cc1`, for which the Potency entry is “inactive”.

On to `CCCn1c(C(C)Nc2nc(-c3ccc(C)cc3)cs2)nc2cc(Cl)c(N3CCCCC3)cc21` (configuration not stated), for which the Potency result is “inactive”. For the compound `OC(CBr)CN1CCCCC1` (configuration not stated), the Potency entry was “inactive”. On the same count and under the same terms, next, `Cc1ccc(C)c(NC(=O)CN(C)C(=O)c2ccc3ncsc3c2)c1`: “inactive”. Same read-out and setting: next, `Cc1ccc(S(=O)(=O)c2c(COC(=O)c3cccc(Cl)c3)c(-c3ccccc3)nn2C)cc1`: 23.1 µM (active); `Cc1ccc(S(=O)(=O)N/N=C(\c2ccccc2)C2CC2)cc1`: “inactive”; `CCOC(=O)c1sc(NC(=O)/C=C/c2ccc(C(C)C)cc2)c(C(=O)OCC)c1C`: “inactive”. `CCOc1ccccc1NC(=O)Cn1c(=O)n(Cc2ccco2)c(=O)c2sc3ccccc3c21`: the Potency result is “inactive”. Still for that read-out and setting: to `Cc1ccc(C(=O)NC(=S)NCc2cccnc2)cc1` belongs “inactive”; to `Cc1nnsc1C(=O)N/N=C/c1cccc(C(F)(F)F)c1`, “inactive”. Turning to `O=C(O)/C=C/C(=O)Nc1ccc(F)cc1F`, the Potency entry was “inactive”. As for `COc1ccc(CNC(=O)COC(=O)C2=Cc3ccccc3OC2)cc1`, the Potency entry is “inactive”.

As for `O=C1CCC(CCC(=O)N2CCCC(C(=O)c3ccc(Cl)cc3)C2)=NN1` (configuration not stated), the Potency result was “inactive”. For `COc1ccc(CCC(C)N2CCc3ccccc3C2)cc1` (configuration not stated), the Potency result was “inactive”.

Consider `CCCOc1ccc(C(=O)CCC(=O)OC(C)C(=O)Nc2ccc(NC(C)=O)cc2)cc1` (configuration not stated), for which the Potency result was “inactive”. Turning to `Cc1ccc(C)c(N2CCN(C(=O)CCCCn3c(=O)[nH]c4ccccc4c3=O)CC2)c1`, the Potency is 16.4 µM (active).

Regarding `CCC(CO)Oc1cc(NC(=O)c2ccc(Cl)cc2)c2ncn(C(C)C)c2c1` (configuration not stated), the Potency result was “inactive”. On the same count and under the same terms, next, `CC1(C(=O)O)CCCN(C(=O)/C=C/c2ccccc2)C1` (configuration not stated): “inactive”; `COC(=O)c1cccc(N(CC(=O)NCC2CCCO2)C(=O)CCC(=O)Nc2cc(C)on2)c1` (configuration not stated): “inactive”. Consider `Cc1ccc(-c2cc(C(=O)Nc3nn[nH]n3)c3ccccc3n2)c(C)c1`, for which the Potency entry is “inactive”. Same read-out and setting: next, `CC(=O)Nc1ccc(S(=O)(=O)Oc2ccc(Br)cc2C(=S)N2CCOCC2)cc1`: “inactive”.

On to `Cc1csc(NC(=O)CSc2nc(=O)cc(N)n2-c2ccc(F)cc2)n1`, for which the Potency entry is “inactive”. On to `COc1cccc(N(CC(=O)N2CCc3ccccc3C2)S(C)(=O)=O)c1`, for which the Potency result is “inactive”.

Consider `CCCOC(=O)c1cc2ccccc2oc1=O`, for which the Potency entry was “inactive”. With `Cc1cccc(N(C)C(=O)c2cc3c(=O)[nH]c4ccc(C)cc4c3s2)c1`, the Potency was 2.06 µM (active). Consider `Cc1ccc(Cl)cc1N1CCN(C(=O)c2cn(C)c3ccc(S(=O)(=O)N(C)C4CCCCC4)cc3c2=O)CC1`, for which the Potency result was “inactive”.

As to `Cc1ccc(-c2nn(-c3ccccc3)cc2C(=O)Nc2cccc(S(=O)(=O)N3CCOCC3)c2)cc1`, the Potency entry was “inactive”. As for `CCNC(=O)N1c2ccccc2Sc2ccccc21`, the Potency result is “inactive”.

As to `CCn1c(Cc2cccs2)nnc1SCC(=O)c1ccc(C)cc1`, the Potency is 11.2 µM (active). As to `COc1ccccc1OCCC(=O)OCC(=O)NCc1ccccc1`, the Potency result is “inactive”. Turning to `NC(=O)c1ccsc1NC(=O)COC(=O)COc1ccc(C=O)cc1`, the Potency entry was “inactive”. For `CCCOc1cc(C)c(S(=O)(=O)n2nnc3ccccc32)cc1C`, the Potency entry is “inactive”. With `CCCN(CCC)S(=O)(=O)c1cc2c(cc1Br)CCN2C(=O)CC`, the Potency was 8.2 µM (active). In the case of `Cc1ccc(C2CC(c3cccc(C)c3)n3nc(N)nc3N2)cc1` (configuration not stated), the Potency result was “inactive”. For `C/C=C1\C2C=C(C)CC1(N)c1ccc(=O)[nH]c1C2` (configuration not stated), the activity change, negative = growth inhibition was -4.72% [at 92.5 µM]. Take `CC1(C)CC2CC(C)(CN2c2ncnc3ccc(Br)cc23)C1` (configuration not stated): the Potency was 5.17 µM (active).

For the compound `O=C(CN1CCOCC1)Nc1cc(Cl)ccc1Cl`, the Potency result was “inactive”.

Take `CCOC(=O)C1CCN(C(c2cc3cc(C)cc(C)c3[nH]c2=O)c2nnnn2C2CCCCC2)CC1` (configuration not stated): the Potency result was “inactive”. On the same count and under the same terms, to `COc1ccc(-c2csc(NC(=O)CCCc3cccs3)n2)cc1` belongs “inactive”; to `Cc1ccc(S(=O)(=O)CC(=O)NC(C)c2ccccc2)cc1` (configuration not stated), “inactive”; to `Nc1ncnc2c1ncn2C1CC(O)C(CO)O1` (configuration not stated), 1.16 µM (active).

For `CC1=Nc2cc(C(=O)N3CCC(C)CC3)ccc2Sc2ccc(Cl)cc21`, the Potency was 14.6 µM (active). `O=C(NC(Cc1ccc(O)cc1)C(=O)O)/C(=C/c1ccccc1)NC(=O)c1ccccc1` (configuration not stated): the Potency entry was “inactive”.

As to `COCCn1c(=O)c(CCc2ccccc2)nc2cnc(N3CCNCC3)nc21`, the Potency entry is “inactive”. Still for that read-out and setting: next, `COc1ccc(S(=O)(=O)N2CCN(CC(=O)N3c4ccccc4CC3C)CC2)cc1OC` (configuration not stated): “inactive”; `COCCNC(=O)C1CCN(S(=O)(=O)c2ccc3c(c2)OCCO3)CC1`: “inactive”. `O=C(Nc1ccncc1)c1cc(-c2ccccn2)nc2ccc(Br)cc12`: the Potency entry was “inactive”. Same read-out and setting: next, `CCOc1ccc(NC(=O)C(CC(C)C)N2Cc3ccccc3C2=O)cc1` (configuration not stated): “inactive”; `O=c1onc(-c2c(F)cccc2F)n1-c1ccccc1Cl`: “inactive”. Regarding `NS(=O)(=O)c1cccnc1Nc1cccc(Cl)c1`, the Potency entry was “inactive”. Consider `Oc1cc(O)c2c(c1)OC(c1ccc(O)c(O)c1)C(O)C2` (configuration not stated), for which the Potency result is “inactive”. As to `Cc1cc(C(=O)NC2CC(C)(C)Cc3c2cnn3-c2ccccc2)n[nH]1` (configuration not stated), the Potency entry was “inactive”. Regarding `CCc1ccc(-c2nc(SCC(=O)NC3CCCC3)n[nH]2)cc1`, the Potency is 25.9 µM (active). For `COc1ccc(C(CNC(=O)CSc2ccccc2)N2CCOCC2)cc1` (configuration not stated), the Potency entry was “inactive”. Turning to `CN(C)c1ccc(S(=O)(=O)NCC(=O)NCC2CCCCC2)cc1[N+](=O)[O-]`, the Potency entry was “inactive”. With `O=C(c1cc2cc(F)ccc2[nH]1)N1CCN(c2ccc(F)cc2)CC1`, the Potency entry was “inactive”. Take `CC1CCC(NC(=O)c2ccc(N3CCCC3=O)cc2)CC1` (configuration not stated): the Potency result is “inactive”. On to `Cc1sc2nc(-c3ccccc3F)oc(=O)c2c1C`, for which the Potency entry was “inactive”. Same read-out and setting: next, `O=C(CSc1nnc(-c2ccco2)n1Cc1ccccc1)NC(=O)NCc1ccco1`: “inactive”. Regarding `CCc1ccc(C2CC(=O)c3c([nH]c(C(=O)OCc4ccc(C)cc4)c3C)C2)cc1` (configuration not stated), the Potency is 6.51 µM (active). For the compound `C=CCOc1cccc(C2C(C(=O)c3ccc(C)o3)=C(O)C(=O)N2CCN2CCOCC2)c1` (configuration not stated), the Potency result is “inactive”. With `CCOC(=O)c1ccc(COC(=O)CCc2nc(-c3ccccc3)c(-c3ccccc3)o2)cc1`, the Potency result was “inactive”. `COc1cccc(N2CC(NS(=O)(=O)c3ccc(Cl)cc3)CC2=O)c1` (configuration not stated): the Potency result is “inactive”. As for `CCOc1ccccc1NC(=O)Cn1ncc2ccc([N+](=O)[O-])cc21`, the Potency entry is “inactive”. For the compound `COc1ccc(CCNC(=O)Cn2c(=O)n(-c3ccccc3)c(=O)c3c(C)c(C)sc32)cc1OC`, the Potency entry is “inactive”. As to `COc1cc(/C=N/Nc2nn3cnnc3c3ccccc23)cc(OC)c1OC`, the Potency was 10.3 µM (active). Turning to `Clc1ccc(CN2CCCCCC2)cc1Cl`, the Potency result is “inactive”. For `Cc1cc(C)n(CCNC(=O)CC2C(=O)NCCN2Cc2ccc(C)o2)n1` (configuration not stated), the Potency entry is “inactive”. For the compound `CCc1nn(-c2cc(Oc3cccc4ccccc34)nc(-c3ccccc3)n2)c(N)c1C#N`, the Potency is 10.3 µM (active). As to `Brc1ccc(CN2CC[C@H]3C=CCc4cccc(c43)C2)cc1`, the Potency was 14.1 µM (active).

Regarding `Cc1cc(CNC(=O)C2CCC(=O)N(CCc3ccc(Cl)cc3)C2)no1` (configuration not stated), the Potency result is “inactive”. Take `CC1(C(=O)NCc2ccco2)Cc2c(-c3ccc4c(c3)OCO4)ccnc2O1` (configuration not stated): the Potency is 0.82 µM (active).

As to `CC(NC(=O)Cn1cc(C(F)(F)F)cc(Cl)c1=O)c1ccccc1` (configuration not stated), the Potency entry is “inactive”.

As to `O=C(O)C1CCN(C(=O)OCc2ccccc2)CC1`, the Potency result is “inactive”. With `CC(C)S(=O)(=O)c1oc(-c2ccc(F)cc2)nc1S(=O)(=O)c1ccc(F)cc1`, the Potency was 0.291 µM (active).

Take `N#CCSc1nc(-c2ccccc2)nc2ccc(F)cc12`: the Potency entry is “inactive”.

Consider `Cc1ccsc1CN(C(=O)c1oc2ccc(Br)cc2c1C)C1CCS(=O)(=O)C1` (configuration not stated), for which the Potency is 9.2 µM (active). In the case of `C[C@@H]1NC(=O)[C@@]2(C)[C@@H](c3ccccc3)[C@H]3COc4ccccc4[C@@H]3N2C1=O`, the Potency result is “inactive”. Still for that read-out and setting: to `O=C(Nc1cccc(C(F)(F)F)c1)c1cc(Br)cc(Br)c1O` belongs 11.9 µM (active); to `Cc1ccc(NC(=O)CSc2nc(=O)n(CCN(C)C)c3c2CCCC3)c(C)c1`, “inactive”; to `CCC(C(=O)NC1CCCCC1)N(C(=O)c1snc(C(N)=O)c1N)c1ccc(OC)cc1OC` (configuration not stated), “inactive”. As to `CCN(CC)S(=O)(=O)c1ccc2c(c1)c(=O)c(C(=O)N1CCN(c3cccc(Cl)c3)CC1)cn2C`, the Potency entry is “inactive”. Regarding `Cc1cc(C(=O)OCC(=O)Nc2ccccc2Cl)c(C)o1`, the Potency result is “inactive”. Consider `CCOc1ccc(C(=O)NC(=S)Nc2ccc(NC(=O)C(C)C)cc2)cc1[N+](=O)[O-]`, for which the Potency result was “inactive”.

With `CCN1C(=O)N[C@@H](c2ccccc2)[C@H](C(C)=O)[C@H]1C`, the Potency result is “inactive”. Consider `CCc1nc(-c2cc(S(=O)(=O)N3CCN(c4ccc(OC)cc4)CC3)ccc2OC)no1`, for which the Potency result was “inactive”. For the compound `CS(=O)(=O)c1ccc(Cl)c(NC(=O)COC(=O)c2ncc(Cl)c(Cl)c2Cl)c1`, the Potency entry was “inactive”. Regarding `CCS(=O)(=O)NCCc1ccc(OC)c(OC)c1`, the Potency result is “inactive”. For the compound `CC(=O)c1cccc(-n2nnnc2SCC(=O)NNC(=O)C2CCCCC2)c1`, the Potency entry was “inactive”. Regarding `O=C(NCC(=O)N(CC1CCCO1)C(C(=O)NC1CCCCC1)c1ccccc1)c1ccco1` (configuration not stated), the Potency result is “inactive”. Regarding `COC(=O)c1ccc(-c2nc3cc(NC(C)=O)ccc3o2)cc1`, the Potency entry was “inactive”. As to `CCNC(=O)C1CCCN(C(=O)c2ccc(OC)cc2OC)CC1` (configuration not stated), the Potency result is “inactive”. With `O=[N+]([O-])c1ccc(N2CCN(c3ccc(O)cc3)CC2)c(Cl)c1`, the Potency result is “inactive”. Regarding `Brc1ccc(-c2n(-c3ccccn3)c3ccccc3[n+]2-c2ccccn2)cc1`, the Potency is 18.4 µM (active).
